Our source for the growth values is PubChem BioAssay (NCI).

Among the test systems are SR leukemia; RPMI-8226 leukemia; OVCAR-8 ovarian; OVCAR-5 ovarian; SK-OV-3 ovarian; IGROV1 ovarian; OVCAR-3 ovarian; HS 578T breast; NCI/ADR-RES ovarian; T-47D breast; BT-549 breast; MDA-MB-435 melanoma; SW-620 colon; MCF7 breast; HCT-116 colon; HCC-2998 colon; KM12 colon; OVCAR-4 ovarian.
Common to all, as to experiment: NCI-60 one-dose screen, 48 h (100 = growth as untreated, 0 = no growth, -100 = all killed)
Details in all cases: 10 µM unless noted

Molecules are shown by their SMILES. About 83,000 compounds went through this panel and 20% of them were active in at least one assay; those are over-represented in the sample as a whole.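 48-hour exposure, single concentration, 96-well plates; percent growth endpoint where 0 means no net growth. Active: below 10.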 Unmarked numbers belong to inactive results. Activity calls are given as the source filed them.

Consider `CN1CCN(CC#CCn2c3c(c4ccccc42)C[C@]2(C)[C@H]4CC[C@@H]5[C@H]6[C@H]7OC(=O)[C@@]6(CCC7(C)C)CC[C@@]5(C)[C@]4(C)CC[C@H]2C3(C)C)CC1`, for which the growth with SR leukemia is 0.535% (active); in the assay with RPMI-8226 leukemia it was 59.2%; in the assay on OVCAR-8 ovarian it was 60.3%; with OVCAR-5 ovarian, 112%; in the assay with SK-OV-3 ovarian it was 106%; with IGROV1 ovarian, 90.9%. Further, the growth was 80.2% in the assay with OVCAR-3 ovarian; 101% in the assay with HS 578T breast; 77% with NCI/ADR-RES ovarian; 104% in the assay on T-47D breast; 89.5% in the assay with BT-549 breast; 97.8% with MDA-MB-435 melanoma. Besides, the growth in the assay with SW-620 colon was 91.2%; in the assay with MCF7 breast, 67.7%; with HCT-116 colon, 35.1%; with HCC-2998 colon, 106%; in the assay on KM12 colon, 93.7%.
In the case of `O=C(NO)c1ccc(Cn2c(=O)n(-c3ccccc3)c(=O)c3ccccc32)cc1`, the growth is 7.9% (active) with SR leukemia; 14.8% in the assay on RPMI-8226 leukemia; -6.49% (active) with OVCAR-8 ovarian; 62.2% with OVCAR-5 ovarian; 26.3% in the assay with SK-OV-3 ovarian; 33.5% in the assay on IGROV1 ovarian. Further, the growth in the assay on OVCAR-3 ovarian was 24.2%; in the assay with HS 578T breast, 57.8%; in the assay on NCI/ADR-RES ovarian, 101%; with T-47D breast, 14.1%; in the assay with BT-549 breast, 32.4%; in the assay with MDA-MB-435 melanoma, -64.2% (active). In addition, the growth was 0.142% (active) with SW-620 colon; 33.2% with MCF7 breast; -53.1% (active) with HCT-116 colon; 54.1% in the assay on HCC-2998 colon; -7.84% (active) in the assay with KM12 colon.
Turning to `N#CC1C(=N)Cc2ccccc2-c2ccccc21` (centres undefined), the growth is 26.7% in the assay with SR leukemia; 52.3% with RPMI-8226 leukemia; 63.1% in the assay with OVCAR-8 ovarian; 88.3% in the assay on OVCAR-5 ovarian; 66.7% in the assay with SK-OV-3 ovarian; 45.7% in the assay on IGROV1 ovarian. Also, the growth in the assay with OVCAR-3 ovarian is 41.6%; in the assay with HS 578T breast, 36.5%; with NCI/ADR-RES ovarian, 1.44% (active); in the assay with T-47D breast, 60.9%; in the assay on BT-549 breast, 41.5%; with MDA-MB-435 melanoma, -23.8% (active). Moreover, the growth was 19.2% in the assay with SW-620 colon; 31.4% with MCF7 breast; 33.1% with HCT-116 colon; 86.8% in the assay with HCC-2998 colon; 18% in the assay with KM12 colon.
On to `Cn1c2c(c3ccc(Cl)cc31)-n1cccc1C2=O`, for which the growth with SR leukemia is 67.1%; in the assay on RPMI-8226 leukemia it was 88.3%; in the assay on OVCAR-8 ovarian, 83.5%; with OVCAR-5 ovarian it was 103%; in the assay on SK-OV-3 ovarian, 102%; in the assay with IGROV1 ovarian, 69.9%. Moreover, the growth in the assay with OVCAR-3 ovarian was 104%; in the assay with HS 578T breast, 104%; in the assay with NCI/ADR-RES ovarian, 99.7%; in the assay with T-47D breast it was 95.2%; with BT-549 breast it was 92.6%; in the assay with MDA-MB-435 melanoma it was 112%. Moreover, the growth in the assay on SW-620 colon was 93.7%; in the assay with MCF7 breast, 74.2%; in the assay with HCT-116 colon, 76.9%; with HCC-2998 colon, 101%; in the assay on KM12 colon it was 100%.
For `Cc1ccc(Nc2c(C(N)=O)cnc3ccc(S(=O)(=O)Nc4cc(C)on4)cc23)cc1`, the growth in the assay on SR leukemia was 101%; with RPMI-8226 leukemia, 103%; in the assay with OVCAR-8 ovarian, 97.9%; in the assay on OVCAR-5 ovarian, 99.5%; in the assay on SK-OV-3 ovarian, 107%; in the assay on IGROV1 ovarian, 101%. Also, the growth in the assay with OVCAR-3 ovarian was 103%; in the assay with HS 578T breast it was 104%; with NCI/ADR-RES ovarian, 101%; with T-47D breast, 92.7%; in the assay with BT-549 breast, 105%; in the assay on MDA-MB-435 melanoma, 103%. Besides, the growth with SW-620 colon is 105%; in the assay on MCF7 breast it was 93.9%; in the assay on HCT-116 colon, 94%; with HCC-2998 colon it was 107%; in the assay with KM12 colon it was 103%.
Regarding `COc1ccc2c(c1)c1nc3cc(C)c(C)cc3nc1n2CCN(C)C`, the growth was -8.86% (active) in the assay with SR leukemia; -16.3% (active) with RPMI-8226 leukemia; 6.83% (active) in the assay on OVCAR-8 ovarian; -2.58% (active) in the assay with OVCAR-5 ovarian; 27.5% with SK-OV-3 ovarian; -7.58% (active) in the assay on IGROV1 ovarian. Moreover, the growth in the assay with OVCAR-3 ovarian was 27.1%; with HS 578T breast, 44.6%; with NCI/ADR-RES ovarian, -70.3% (active); in the assay on T-47D breast, 25.3%; with BT-549 breast, 56%; in the assay with MDA-MB-435 melanoma, 18.1%. In addition, the growth in the assay with SW-620 colon was -66.1% (active); with MCF7 breast it was -69.9% (active); with HCT-116 colon it was -70.1% (active); in the assay on HCC-2998 colon it was 20.5%; in the assay on KM12 colon, 18%.
Consider `CC(C)=CCC/C(C)=C/CC/C(C)=C/CC/C(C)=C/CSC[C@H](NC(=O)CCCCCN1CCN(C)CC1)C(=O)NC1CCCCC1`, for which the growth is 2.5% (active) with SR leukemia; 63.4% in the assay on RPMI-8226 leukemia; 90.3% in the assay on OVCAR-8 ovarian; 85% with OVCAR-5 ovarian; 96.5% in the assay with SK-OV-3 ovarian; 80.6% in the assay on IGROV1 ovarian. The growth in the assay with OVCAR-3 ovarian is 91.1%; in the assay on HS 578T breast it was 95.7%; with NCI/ADR-RES ovarian, 86.9%; with T-47D breast, 58.3%; in the assay on BT-549 breast it was 102%; in the assay on MDA-MB-435 melanoma, 48.5%. Further, the growth was -12.9% (active) with SW-620 colon; 17% in the assay on MCF7 breast; 6.51% (active) in the assay on HCT-116 colon; 63.8% with HCC-2998 colon; 81.7% in the assay on KM12 colon.
As to `O=C1c2ccccc2C(=Cc2ccccc2)c2ccccc21`, the growth was 8.17% (active) with SR leukemia; 22.4% in the assay with RPMI-8226 leukemia; 21.6% in the assay with OVCAR-8 ovarian; 43.3% with OVCAR-5 ovarian; 6.28% (active) with OVCAR-4 ovarian; 40% with IGROV1 ovarian. Besides, the growth in the assay with OVCAR-3 ovarian is -36.5% (active); in the assay on NCI/ADR-RES ovarian, -64.4% (active); in the assay with T-47D breast, 29.4%; in the assay on BT-549 breast it was -3.95% (active); in the assay on MDA-MB-435 melanoma, -56.4% (active); in the assay with SW-620 colon, 12.6%. The growth in the assay on HCT-116 colon is 5.11% (active); with HCC-2998 colon, -45.7% (active); with KM12 colon, -26.6% (active).
